Laboratory results published in PubChem BioAssay AID1159580 (chemical genetic matrix, 2015).
Several values for one entry are separate records, joined by “and”; a condition that tells them apart may be missing. Equal entries are not always repeated. Hit rate of the full screen: of about 5,500 compounds, about 2,000 (36%) were called active. Inconclusive results (about 18%) are left out. Rule as the data show it: active = normalized growth mostly below about 0.91 (no sharp cut-off); inconclusive = no clear call, values can overlap the other calls; inactive = mostly above about 0.92. The list shows a part of the results.

Experiment: chemical genetic growth profiling, strain panel (AID 1159580);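 also: tested at 20 µM; growth read once vehicle control cultures reached saturation at 30 °C; 1 = growth at the plate median or of vehicle wells; lower values mean less growth of the strain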
Conditions: growth OD

Measured: normalized growth

CN=C(NC#N)NCCSCc1nc[nH]c1C
inactive: S. cerevisiae deletion strains, locus YJR075W, strain HOC1, active compounds read low 1.01 | S. cerevisiae deletion strains, locus YKL009W, strain mrt4, active compounds read low 1.03 | S. cerevisiae deletion strains, locus YKL068W, active compounds read low 0.992 | S. cerevisiae deletion strains, locus YKL085W, strain MDH1 (second series), active compounds read low 0.992 | S. cerevisiae deletion strains, locus YKL085W, strain MDH1, active compounds read low 0.992 | S. cerevisiae deletion strains, locus YKL160W, strain elf1, active compounds read low 0.986 | S. cerevisiae deletion strains, locus YKL190W, strain CNB1, active compounds read low 1 | S. cerevisiae deletion strains, locus YKR001C, strain vps1, active compounds read low 0.998 | S. cerevisiae deletion strains, locus YKR026C, strain gcn3, active compounds read low 1 | S. cerevisiae deletion strains, locus YKR091W, strain srl3, active compounds read low 1 | S. cerevisiae deletion strains, locus YLL001W, strain dnm1, active compounds read low 1 | S. cerevisiae deletion strains, locus YLL026W, active compounds read low 0.997 | S. cerevisiae deletion strains, locus YLL041C, strain sdh2, active compounds read low 1 | S. cerevisiae deletion strains, locus YLR027C, strain aat2, active compounds read low 1.01 | S. cerevisiae deletion strains, locus YLR039C, strain RIC1, active compounds read low 1 | S. cerevisiae deletion strains, locus YLR058C, strain SHM2, active compounds read low 0.989 | S. cerevisiae deletion strains, locus YLR102C, strain apc9, active compounds read low 0.985 | S. cerevisiae deletion strains, locus YLR113W, strain HOG1, active compounds read low 1.03 | S. cerevisiae deletion strains, locus YLR221C, strain rsa3, active compounds read low 0.986 | S. cerevisiae deletion strains, locus YLR258W, strain gsy2, active compounds read low 1.02 | S. cerevisiae deletion strains, locus YLR262C, strain YPT6 (second series), active compounds read low 1.01 | S. cerevisiae deletion strains, locus YLR262C, strain YPT6, active compounds read low 1.01 | S. cerevisiae deletion strains, locus YLR268W, strain sec22, active compounds read low 0.955 | S. cerevisiae deletion strains, locus YLR320W, strain mms22, active compounds read low 0.982 | S. cerevisiae deletion strains, locus YLR330W, strain CHS5, active compounds read low 0.991 | S. cerevisiae deletion strains, locus YLR342W, strain FKS1 (second series), active compounds read low 1.01 | S. cerevisiae deletion strains, locus YLR342W, strain FKS1, active compounds read low 1 | S. cerevisiae deletion strains, locus YLR357W, strain rsc2, active compounds read low 0.979 | S. cerevisiae deletion strains, locus YLR370C, strain arc18, active compounds read low 1.01 | S. cerevisiae deletion strains, locus YLR371W, strain rom2, active compounds read low 0.993 | S. cerevisiae deletion strains, locus YLR384C, strain iki3, active compounds read low 0.998 | S. cerevisiae deletion strains, locus YLR418C, strain cdc73, active compounds read low 1.03 | S. cerevisiae deletion strains, locus YML016C, strain PPZ1, active compounds read low 0.997 | S. cerevisiae deletion strains, locus YML032C, strain rad52, active compounds read low 0.986 | S. cerevisiae deletion strains, locus YML120C, strain ndi1, active compounds read low 0.993 | S. cerevisiae deletion strains, locus YML124C, strain tub3, active compounds read low 0.98 | S. cerevisiae deletion strains, locus YMR058W, strain fet3, active compounds read low 1 | S. cerevisiae deletion strains, locus YMR078C, strain ctf18, active compounds read low 0.986 | S. cerevisiae deletion strains, locus YMR125W, strain sto1, active compounds read low 0.996 | S. cerevisiae deletion strains, locus YMR129W, active compounds read low 1 | S. cerevisiae deletion strains, locus YMR205C, strain PFK2, active compounds read low 0.994 | S. cerevisiae deletion strains, locus YMR223W, strain ubp8, active compounds read low 1.02 | S. cerevisiae deletion strains, locus YMR231W, strain pep5, active compounds read low 0.999 | S. cerevisiae deletion strains, locus YMR263W, strain SAP30, active compounds read low 0.998 | S. cerevisiae deletion strains, locus YMR307W, strain GAS1, active compounds read low 1 | S. cerevisiae deletion strains, locus YNL067W, strain RPL9B, active compounds read low 1 | S. cerevisiae deletion strains, locus YNL071W, strain lat1, active compounds read low 1.01 | S. cerevisiae deletion strains, locus YNL128W, strain TEP1, active compounds read low 0.991 | S. cerevisiae deletion strains, locus YNL153C, strain GIM3, active compounds read low 0.994 and 1.05 | S. cerevisiae deletion strains, locus YNL175C, strain NOP13, active compounds read low 1 | S. cerevisiae deletion strains, locus YNL183C, strain NPR1, active compounds read low 1 | S. cerevisiae deletion strains, locus YNL197C, strain WHI3, active compounds read low 1.02 | S. cerevisiae deletion strains, locus YNL209W, strain ssb2, active compounds read low 1 | S. cerevisiae deletion strains, locus YNL224C, strain SQS1, active compounds read low 0.993 | S. cerevisiae deletion strains, locus YNL233W, strain BNI4, active compounds read low 0.988 | S. cerevisiae deletion strains, locus YNL248C, strain rpa49, active compounds read low 0.996 | S. cerevisiae deletion strains, locus YNL250W, strain rad50, active compounds read low 0.953 | S. cerevisiae deletion strains, locus YNL271C, strain bni1, active compounds read low 0.965 | S. cerevisiae deletion strains, locus YNL298W, strain CLA4, active compounds read low 0.971 | S. cerevisiae deletion strains, locus YNL307C, strain MCK1, active compounds read low 0.996 | S. cerevisiae deletion strains, locus YNL322C, strain KRE1 (second series), active compounds read low 0.989 | S. cerevisiae deletion strains, locus YNL322C, strain KRE1, active compounds read low 1 | S. cerevisiae deletion strains, locus YNR049C, strain mso1, active compounds read low 1 | S. cerevisiae deletion strains, locus YNR052C, strain pop2, active compounds read low 1 | S. cerevisiae deletion strains, locus YOL006C, strain TOP1, active compounds read low 1.01 | S. cerevisiae deletion strains, locus YOL012C, strain htz1 0.875 | S. cerevisiae deletion strains, locus YOL147C, strain pex11, active compounds read low 0.973 | S. cerevisiae deletion strains, locus YOR001W, strain rrp6, active compounds read low 0.999 | S. cerevisiae deletion strains, locus YOR061W, strain CKA2, active compounds read low 0.99 | S. cerevisiae deletion strains, locus YOR069W, strain VPS5, active compounds read low 0.99 | S. cerevisiae deletion strains, locus YOR070C, strain gyp1, active compounds read low 0.996 | S. cerevisiae deletion strains, locus YOR080W, strain dia2, active compounds read low 1 | S. cerevisiae deletion strains, locus YOR083W, strain WHI5 (second series), active compounds read low 1.04 | S. cerevisiae deletion strains, locus YOR083W, strain WHI5, active compounds read low 0.981 | S. cerevisiae deletion strains, locus YOR106W, strain vam3, active compounds read low 0.979 | S. cerevisiae deletion strains, locus YOR136W, strain idh2, active compounds read low 0.994 | S. cerevisiae deletion strains, locus YOR144C, strain elg1, active compounds read low 0.983 | S. cerevisiae deletion strains, locus YOR184W, strain ser1, active compounds read low 0.993 | S. cerevisiae deletion strains, locus YOR231W, strain MKK1, active compounds read low 1.03 | S. cerevisiae deletion strains, locus YOR265W, strain rbl2, active compounds read low 0.999 | S. cerevisiae deletion strains, locus YOR270C, strain vph1, active compounds read low 1.02 | S. cerevisiae deletion strains, locus YOR290C, strain snf2, active compounds read low 0.972 | S. cerevisiae deletion strains, locus YOR316C, strain cot1, active compounds read low 0.991 | S. cerevisiae deletion strains, locus YPL051W, strain arl3, active compounds read low 0.991 | S. cerevisiae deletion strains, locus YPL055C, strain LGE1, active compounds read low 1.05 | S. cerevisiae deletion strains, locus YPL078C, strain atp4, active compounds read low 1.01 | S. cerevisiae deletion strains, locus YPL106C, strain sse1, active compounds read low 0.972 | S. cerevisiae deletion strains, locus YPL240C, strain hsp82, active compounds read low 1 | S. cerevisiae deletion strains, locus YPL241C, strain CIN2, active compounds read low 0.995 and 1.01 | S. cerevisiae deletion strains, locus YPL256C, strain CLN2, active compounds read low 1.06 | S. cerevisiae deletion strains, locus YPR119W, strain clb2, active compounds read low 0.978 | S. cerevisiae deletion strains, locus YPR141C, strain kar3, active compounds read low 0.97 | S. cerevisiae deletion strains, locus YPR163C, strain tif3, active compounds read low 0.984 | S. cerevisiae deletion strains, locus YPR167C, strain met16, active compounds read low 0.986 | S. cerevisiae deletion strains, strain wtn01, active compounds read low 1.01 | S. cerevisiae strains, strain wild type, active compounds read low 0.998
